# Out of some 69,000 compounds screened, about 8,600 (12%) showed an effect of 50% or more. Shown is part of a subset that was picked to be rich in strong results.
# Tested on: Plasmodium berghei
# Test: Screen against P. berghei liver stage (PbLuc), transformed with Luciferase, at 10uM
# Type: functional, HepG2
# Conditions: tested at 10 uM
row,Compound,INHIBITION
1,O=C(c1cnccn1)N1CC[C@H]2C[C@@H](c3ccncn3)O[C@@H]2C1,29.9%
2,NC(=O)CC1CCCCN1C(=O)c1cccc(C(F)(F)F)c1 (centres undefined),37.4%
3,CC(C)C(=O)N1CCC(C)(c2cc[nH]n2)CC1,-16.9%
4,COc1ccc(C)cc1-n1c(COC(C)C)n[nH]c1=O,72.3%
5,CCn1c(-c2ccccc2)nn(CC(=O)NCCc2c[nH]cn2)c1=O,31.4%
6,CS(=O)(=O)NCCCNCc1cc(F)ccc1Br,30.2%
7,NC1(C(=O)NCC2CCCN(Cc3ccccc3F)C2)CCCC1 (centres undefined),42.4%
8,CN(Cc1noc(C(C)(C)C)n1)Cc1ccccc1N1CCCC1,-2.92%
9,Cc1nccn1-c1ccc(CNS(=O)(=O)N2CCC(C)CC2)cn1,76%
10,CN(C)CCCNCCC(c1ccccc1)C1CCOC(C)(C)C1 (centres undefined),16.1%
11,COCCc1noc(CN2CCOC(Cn3nc(C)cc3C)C2)n1 (centres undefined),14.4%
12,Cn1cnnc1-c1ccnc(NCc2ccc(Br)cc2)c1,8.05%
13,CN1CCN(C(=O)c2cc[nH]c(=O)c2)Cc2ccccc21,20%
14,CCS(=O)(=O)N1CCC2(CC(=O)N(c3ccc4c(c3)OCO4)C2)C1 (centres undefined),-30.6%
15,CN(C)C(=O)CC1CC2(CCN(Cc3ccsc3)CC2)c2ccccc21 (centres undefined),64.2%
16,CCOc1ccc(OCC)c(NCc2cc(C)on2)c1,71.2%
17,Cc1ccc(OCCN2CCN(Cc3cnn(CCO)c3)CC2)cc1,22.25%
18,Cc1ccc(C(=O)NS(=O)(=O)Cc2ccon2)c(C)c1,12.8%
19,COCCN1CCN(CC(=O)N(C)Cc2ccsc2)CC1C (centres undefined),-39.2%
20,O=C(CCOc1ccccc1)N1CCCC(n2cncn2)C1 (centres undefined),-13.255%
21,Cc1nccn1-c1nccnc1C1CCN(Cc2ccc(F)cc2)CC1,71.1%
22,Cc1nn(C)c(N(C)C)c1CNCc1cccc(Cn2ccnc2)c1,-31.5%
23,CN(CC1(O)CCN(c2ccccn2)C1)C(=O)Cc1ccsc1 (centres undefined),46%
24,CCN1CCCC1CNC(=O)Cc1c(-c2ccc(Cl)cc2)n[nH]c1C (centres undefined),14.4%
25,Cc1cc(C)nc(NC2CC(=O)N(C)C2)n1 (centres undefined),63.3%

row,Compound,INHIBITION
1,Cn1cc(NC(=O)c2cccc(-n3cnnn3)c2)cn1,53.7%
2,CN(C)S(=O)(=O)N1CC[C@]2(C[C@H](OCc3ccccn3)CO2)C1,57.1%
3,O=c1ccc2c([nH]1)CCN(S(=O)(=O)c1ccc3c(c1)OCCO3)C2,26%
4,CC(Sc1nnnn1C1CCOCC1)C(=O)NC1CCCCC1 (centres undefined),3.47%
5,Cc1ccc(CN2CCOC3(COCCN(S(C)(=O)=O)C3)C2)s1 (centres undefined),11.4%
6,c1ccc(-n2cncn2)c(CNCCn2cccn2)c1,-14.2%
7,NC(=O)NC1CCN(Cc2ccc(Br)c(F)c2)CC1,1.45%
8,CCN(CC)S(=O)(=O)c1ccc(C(=O)NC(C)(C#N)C2CC2)cc1 (centres undefined),-5.1%
9,COCCC(=O)N1CCCC(c2nc(O)cc(-c3ccncc3)n2)C1 (centres undefined),28%
10,CN(C)C(=O)C1(Oc2ccc(Cl)cc2)CCNCC1,1.79%
11,CN(Cc1ccno1)c1nc(C2CCCC2)nc2c1cnn2C,20%
12,CC(C#N)CSc1ccccc1NCC(=O)Nc1ccc(F)cc1 (centres undefined),11.1%
13,CNC(=O)[C@@H](c1ccccc1OC)N1CCC[C@H]1C(=O)NC(C)(C)C,-22.4%
14,CC(C)n1nc2c(cc1=O)CN(Cc1nc(-c3ccoc3)no1)CC2,77.9%
15,CCS(=O)(=O)N1CCN(Cc2ccncc2)c2nc(C)ccc2C1,48.6%
16,Cc1cccc(CN(C(=O)CS(C)(=O)=O)C(C)C)c1,-12.9%
17,O=S(=O)(c1cncc(F)c1)N1CCC2(CCOC2)C1 (centres undefined),-15.4%
18,O=C(c1ccnc(-n2ccnc2)c1)N1CCCC(n2cccn2)C1 (centres undefined),36.1%
19,Clc1ccccc1-c1nnc(CN2CCCC2Cn2cncn2)o1 (centres undefined),27.4%
20,CCC(c1ccccc1)c1nn2c(CN(CC)CC)nnc2s1 (centres undefined),23.1%
21,Cc1ccnc(NCC2(N(C)C)CCOCC2)n1,-24%
22,O=C(Nc1ccc(Cl)cn1)C1CCCN(Cc2ccccn2)C1 (centres undefined),15.7%
23,Cc1ncsc1CN1CC[C@](C)(O)[C@@H](Oc2cccc(F)c2)C1,33.7%
24,COc1cccc(CN(C)C(=O)CCC(=O)c2ccccc2)c1OC,-16.9%
25,CC(c1nc(C2CC2)no1)N(C)Cc1ccc(Cl)cc1 (centres undefined),43.1%

row,Compound,INHIBITION
1,Cc1cnc(N2C[C@@H]3CN(C4CCOC4)CCC[C@]3(C(=O)O)C2)nc1 (some centres undefined),24.9%
2,Cc1cccc(C)c1NC(=O)c1cccc(CN2CCCC2C)c1 (centres undefined),41.5%
3,C1CC(N2C[C@@H]3COC[C@]3(COCC3CCOCC3)C2)C1,55.7%
4,Cc1cc(C)cc(NS(=O)(=O)c2cc3c(c(C(=O)O)c2)OCCO3)c1,57.2%
5,COc1ccc(CNCc2ccnc(N3CCCCC3)c2)cc1OC,37.2%
6,CC(C)N1CCC(CC(=O)NC(C(=O)O)c2ccc(F)cc2)CC1 (centres undefined),33.9%
7,c1cncc(N2CCOCC3(CCCN(Cc4cccs4)C3)C2)c1 (centres undefined),59.1%
8,CCN(CC)CCNC(=O)CCc1c(C)nn(-c2ccccc2Br)c1C,6.55%
9,Cc1ccc(C)c(C(C)NC(=O)N2CCC(n3cncn3)CC2)c1 (centres undefined),-3.2%
10,CCN(Cc1cnn(C)c1)C[C@H]1CC[C@@H](Cc2ccc(OC)nc2)O1,-22.3%
11,CCC(=O)Nc1nnc2n(Cc3cccc(OC)c3)[nH]c(C)c1-2,-31%
12,Cn1cc(CN2CCS(=O)(=O)C(C)(C)C2)cn1,44.3%
13,COCCn1c(CN2CCCCO2)cnc1S(=O)(=O)CC1CCCCC1,-2.13%
14,Cc1noc(NC(=O)c2cccc(Br)c2)n1,88.2%
15,O=S(=O)(c1cccnc1)N1C[C@H]2CC[C@@H](C1)N(Cc1ccccn1)C2,31.7%
16,O=c1c2c[nH]c(N3CCCCC3)nc-2cn1-c1ccc2c(c1)OCO2,-22.9%
17,CN(C)CC(=O)N1CCC2(CCN(Cc3cccc(F)c3)CC2)C1,9.97%
18,O=C(c1ccccc1F)N1CCOC(c2nc(-c3ncccn3)no2)C1 (centres undefined),18.9%
19,COc1ccc(C2(NC(=O)C3CC(=O)N(C)C3)CCCC2)cc1 (centres undefined),26%
20,CC(C)c1nc(N2CCC(N3CCSCC3)CC2)c2cnn(C)c2n1,21.1%
21,O=S(=O)(NCC1COCCO1)c1ccc(C2CCCCC2)cc1 (centres undefined),74.5%
22,COc1cc(C(=O)NCC2CC2)nc2c(C)cc(F)cc12,55.4%
23,CCNc1nnc(SC(C(=O)NCc2cccnc2)C(C)C)s1 (centres undefined),-7.98%
24,CCC(C)N(Cc1cccnc1)Cc1ccc2c(c1)OCCO2 (centres undefined),52.5%

# Reference: ChEMBL document CHEMBL4513216, “Probing the Open Global Health Chemical Diversity Library for Multistage-Active Starting Points for Next-Generation Antimalarials” (ACS Infect Dis, 2020)
